Laboratory results as given in publication PMC10668032, “Altered binding affinity of SIX1-Q177R correlates with enhanced WNT5A and WNT pathway effector expression in Wilms tumor”.
Over roughly 33,000 sequences, “e-score” has its median near -0.05; the highest 2% begin near 0.38. Many of the other results were omitted from the sample, so the highest values are more common in it than they were.

Each sequence was assayed against T1, SIX1-Q177R homeodomain (human, UniProt Q15475 108-198, Q177R) (assay: universal protein binding microarray; Universal all-10-mer PBM (8x60K, AMADID 030236), 300 nM GST-tagged protein, Alexa Fluor 488 anti-GST; buffer, salt, pH and temperature not stated (as in Berger); high values mean tight binding). Settings: protein: ivt; tags: N-terminal GST; dsDNA, one strand shown.
T1 sequence: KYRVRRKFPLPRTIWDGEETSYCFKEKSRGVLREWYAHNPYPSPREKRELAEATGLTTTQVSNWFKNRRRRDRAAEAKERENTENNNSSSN
Outline: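 GST-tagged homeodomains were made by in vitro transcription/translation and quantified by anti-GST western blot against a recombinant GST standard curve. They were applied in duplicate at 300 nM final concentration to universal 'all 10-mer' protein binding microarrays (8×60K format). Binding was quantified as 8-mer E-scores with the Universal PBM Analysis Suite.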

| Sequence | binding signal |
| --- | --- |
| CTACGACA | 0.172 ± 0.0171 E-score |
| GCACACGA | 0.214 ± 0.0114 E-score |
| CGTATCAC | 0.162 ± 0.023 E-score |
| ACACCCGA | 0.457 ± 0.00947 E-score |
| GGTGTAGA | 0.4728 ± 0.00114 E-score |
| GATTACCC | 0.175 ± 0.0203 E-score |
| AGGGAGTG | 0.163 ± 0.00586 E-score |
| CCCCAAGG | 0.218 ± 0.0124 E-score |
| CACTGGAA | 0.152 ± 0.024 E-score |
| GGTGTATA | 0.458 ± 0.0157 E-score |
| ACACAAAT | 0.167 ± 0.0837 E-score |
| ATGGTGTC | 0.486 ± 0.00186 E-score |
| GCGCACAC | 0.289 ± 0.0303 E-score |
| CCCGCACC | 0.197 ± 0.0395 E-score |
| CCGGGTAA | 0.177 ± 0.0166 E-score |
| ACCCCAGA | 0.201 ± 0.039 E-score |
| ATAGTGTG | 0.188 ± 0.00817 E-score |
| GATGACAC | 0.4656 ± 0.00203 E-score |
| GACACTAA | 0.369 ± 0.00967 E-score |
| CGAGGCAA | 0.186 ± 0.00832 E-score |
| AACACACT | 0.276 ± 0.0133 E-score |
| ACACCGCA | 0.4797 ± 0.00463 E-score |

| Sequence | binding signal |
| --- | --- |
| AGCACCGC | 0.288 ± 0.023 E-score |
| CACTCTTA | 0.164 ± 0.0568 E-score |
| GCACACCC | 0.396 ± 0.0314 E-score |
| ACTTACCC | 0.186 ± 0.0205 E-score |
| ACCTACCC | 0.252 ± 0.0152 E-score |
| CAACACGA | 0.328 ± 0.0204 E-score |
| ACACCGTC | 0.4594 ± 0.0011 E-score |
| AAACACGA | 0.324 ± 0.0263 E-score |
| GGACACGA | 0.356 ± 0.0172 E-score |
| AATAGGTG | 0.207 ± 0.0434 E-score |
| GACACCGA | 0.486 ± 0.00613 E-score |
| CGAATGAC | 0.198 ± 0.0214 E-score |
| ACGCCCCC | 0.19 ± 0.00645 E-score |
| AGGTGTCA | 0.4862 ± 0.000651 E-score |
| ACACTTTA | 0.343 ± 0.037 E-score |
| CCGGTATC | 0.284 ± 0.0126 E-score |
| GCGTATCC | 0.176 ± 0.00656 E-score |
| ACACGGAA | 0.398 ± 0.0244 E-score |
| AGACACCT | 0.4528 ± 0.0033 E-score |
| AGGTGGTG | 0.287 ± 0.0143 E-score |
| CCCCCTCA | 0.223 ± 0.0246 E-score |
| AGGTGTTG | 0.448 ± 0.00602 E-score |

| Sequence | binding signal |
| --- | --- |
| CGTGTTTC | 0.339 ± 0.0138 E-score |
| CAAACACA | 0.19 ± 0.0451 E-score |
| ATTGAGTG | 0.18 ± 0.0318 E-score |
| CCGTGTGA | 0.299 ± 0.0309 E-score |
| GACACCGC | 0.487 ± 0.00552 E-score |
| CTTCTACC | 0.203 ± 0.0258 E-score |
| ACCGAATG | 0.173 ± 0.0343 E-score |
| ACACCTCA | 0.452 ± 0.0073 E-score |
| ACGTGTAG | 0.347 ± 0.0241 E-score |
| GCACTACA | 0.171 ± 0.00501 E-score |
| CGGGTAAC | 0.2 ± 0.000757 E-score |
| CTTGATAC | 0.195 ± 0.0457 E-score |
| GTATCGCA | 0.234 ± 0.0133 E-score |
| CACCCATA | 0.301 ± 0.0276 E-score |
| CACTTACC | 0.224 ± 0.032 E-score |
| CGTGTAGC | 0.416 ± 0.0198 E-score |
| CACCCTCA | 0.264 ± 0.0103 E-score |
| ACCCCTTC | 0.2425 ± 0.00198 E-score |
| AGGTGCTC | 0.158 ± 0.0126 E-score |
| ACCCGGTA | 0.236 ± 0.00419 E-score |
| AACCGGGT | 0.218 ± 0.0414 E-score |
| AAAGTGTG | 0.184 ± 0.0165 E-score |

| Sequence | binding signal |
| --- | --- |
| ACCCGCCA | 0.152 ± 0.0278 E-score |
| GGTCCGGA | 0.161 ± 0.0425 E-score |
| GTATCGAA | 0.199 ± 0.0103 E-score |
| GTCTACAC | 0.42 ± 0.0105 E-score |
| CCGTGTAG | 0.4463 ± 0.00194 E-score |
| CCAACTAG | 0.223 ± 0.00917 E-score |
| AGCGAGTG | 0.268 ± 0.0193 E-score |
| ACACGCGA | 0.369 ± 0.00701 E-score |
| AGGTGTAA | 0.463 ± 0.021 E-score |
| GCACCCCA | 0.257 ± 0.053 E-score |
| ACACGCTG | 0.389 ± 0.00589 E-score |
| TACACAGA | 0.152 ± 0.0583 E-score |
| ACACCGGA | 0.476 ± 0.00539 E-score |
| ACGAGTTA | 0.205 ± 0.00221 E-score |
| CACCCGTC | 0.338 ± 0.01 E-score |
| GCACGGTA | 0.165 ± 0.0341 E-score |
| CCTTATAA | 0.179 ± 0.0218 E-score |
| ACTATGCG | 0.17 ± 0.0186 E-score |
| ACGCACCC | 0.265 ± 0.0257 E-score |
| AGCACGGG | 0.155 ± 0.00564 E-score |
